# Measurements as given in PubChem BioAssay (NCATS).
# Results filed as inconclusive are left out. Where a call stands in place of a potency, no number is given. Activity calls are given as the source filed them. The call rests on the fitted dose curve; in most records, active means well fitted cell-killing curve with a large enough effect; inconclusive means small, poorly fitted or top-dose-only effect, or effect the other way; inactive means flat fitted curve, though single readings scatter.
# Tested on: C33A
# Assay: Primary qHTS to identify gynecologic anti-cancer compounds using libraries of approved drugs and bioactive compounds (AID 1345084); further: nearly all actives have a fitted effect of over 55% in size
# Details: Gynecologic cancer cell panel viability, ATPlite luminescence, 48 h; series mostly up to 57.5 µM
# Procedure, shortened: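 Cell viability after 48 h drug treatment, ATPlite luminescence readout; five doses.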
# Potency means the concentration at half of the fitted maximal effect.
row,SMILES,Potency
1,N[C@@H](Cc1cc(I)c(Oc2cc(I)c(O)c(I)c2)c(I)c1)C(=O)O,inactive
2,COc1ccccc1N1CCN(CCN(C(=O)C2CCCCC2)c2ccccn2)CC1,inactive
3,CNC[C@H](O)c1ccc(O)c(O)c1,inactive
4,Nc1ncn([C@H]2C[C@H](O)[C@@H](CO)O2)c(=O)n1,inactive
5,Cc1cc(=O)oc2cc(O)ccc12,inactive
6,O=C(NOCC1CC1)c1ccc(F)c(F)c1Nc1ccc(I)cc1Cl,inactive
7,Nc1ccc(S(N)(=O)=O)cc1,inactive
8,CCCCc1ccc2nc(NC(=O)OC)[nH]c2c1,0.794 µM (active)
9,COc1cc(OC)c(C(=O)CCCN2CCCC2)c(OC)c1,inactive
10,Cc1nc(Nc2ncc(C(=O)Nc3c(C)cccc3Cl)s2)cc(N2CCN(CCO)CC2)n1,inactive
11,CCN(CC)CCOc1ccc(Cc2ccccc2)cc1,inactive
12,CCOC(=O)c1c(C)n(C)c2ccc(O)cc12,inactive
13,Cc1cc(=O)c2c(O)c3c(O)cc(=O)c4c3c3c(cc(O)c1c23)C(C)(C)C=4O,3.55 µM (active)
14,O=C(O)c1cccnc1Nc1cccc(C(F)(F)F)c1,inactive
15,CCC(C)(Oc1ccc(C2(c3ccc(OC(C)(CC)C(=O)O)cc3)CCCCC2)cc1)C(=O)O (stereo not given),inactive
16,CC1Cc2ccccc2N1NC(=O)c1ccc(Cl)c(S(N)(=O)=O)c1 (stereo not given),inactive
17,Cc1ccc(C(=O)c2cc(O)c(O)c([N+](=O)[O-])c2)cc1,inactive
18,Cc1nccn1CC1CCc2c(c3ccccc3n2C)C1=O (stereo not given),inactive
19,CC(S)C(=O)NCC(=O)O (stereo not given),inactive
20,COCCCOc1ccnc(CS(=O)c2nc3ccccc3[nH]2)c1C (stereo not given),inactive
21,CC(C)c1ccc2oc3nc(N)c(C(=O)O)cc3c(=O)c2c1,8.91 µM (active)
22,Cc1ccc(Nc2nccc(N(C)c3ccc4c(C)n(C)nc4c3)n2)cc1S(N)(=O)=O,inactive
23,O=C(NCCO[N+](=O)[O-])c1cccnc1,inactive
24,CC1(C)NC(=O)N(c2ccc([N+](=O)[O-])c(C(F)(F)F)c2)C1=O,inactive
25,Oc1ccc(OCc2ccccc2)cc1,inactive
26,Cc1ccc(NC(=O)c2ccc(CN3CCN(C)CC3)cc2)cc1Nc1nccc(-c2cccnc2)n1,inactive
27,NC(=O)Cc1cccc(C(=O)c2ccccc2)c1N,inactive
28,c1cnc2cc3c(cc2n1)C1CNCC3C1,inactive
29,c1ccc2[nH]c(-c3cscn3)nc2c1,inactive
30,OC(CN1CCN(c2cccc(Cl)c2)CC1)C(c1ccccc1)c1ccccc1 (stereo not given),inactive
